{
  "source": "PubChem BioAssay",
  "note": "Activity calls are given as the source filed them. Rule as the data show it: active = nuclear beta-catenin stimulation mostly above about 4.2% (no sharp cut-off); inactive = mostly below about 10%.",
  "data": [
    {"experiment": "Wnt pathway potentiators raising nuclear beta-catenin – imaging, WNT3A-conditioned medium, mouse C2C12, NPC library, primary screen (AID 1117326); also: reference of the scale not given here", "conditions": "at 10 µM, stronger effect = higher value", "values": [
      {"compound": "Cc1ncc(COP(=O)(O)O)c(C=O)c1O", "nuclear beta-catenin stimulation": "-1.1% (inactive)"},
      {"compound": "CCCCCOc1ccc(C2SC(=O)NC2=O)cc1OCC", "note": "(stereo not drawn)", "nuclear beta-catenin stimulation": "-0.1% (inactive)"},
      {"compound": "CC1(C)S[C@@H]2[C@H](NC(=O)Cc3ccccc3)C(=O)N2[C@H]1C(=O)O", "note": "(tested in a mixture with another compound)", "nuclear beta-catenin stimulation": "0.8% (inactive)"},
      {"compound": "CC[C@@]1(c2ccccc2)NC(=O)N(C)C1=O", "nuclear beta-catenin stimulation": "0.1% (inactive)"},
      {"compound": "CC(=O)CCC(=O)O", "nuclear beta-catenin stimulation": "-1.6% (inactive)"},
      {"compound": "C=Cc1c(C)c2cc3nc(cc4[nH]c(cc5nc(cc1[nH]2)C(C)=C5CCC(=O)O)c(CCC(=O)OC)c4C)[C@@]1(C)C3=CC=C(C(=O)OC)[C@@H]1C(=O)OC", "nuclear beta-catenin stimulation": "16.7% (inactive)"},
      {"compound": "CS(=O)(=O)c1ccc(-c2cn3ccccc3n2)cc1", "nuclear beta-catenin stimulation": "-2% (inactive)"},
      {"compound": "C[C@@H]1C[C@H]2[C@@H]3CCC4=CC(=O)C=C[C@]4(C)[C@@]3(F)[C@@H](O)C[C@]2(C)[C@@]1(O)C(=O)COC(=O)c1ccncc1", "nuclear beta-catenin stimulation": "2.8% (inactive)"},
      {"compound": "COc1cc(S(N)(=O)=O)cc(C(=O)O)c1OC", "nuclear beta-catenin stimulation": "-0.6% (inactive)"},
      {"compound": "C/C=C/C=N/NC(=O)c1ccncc1", "nuclear beta-catenin stimulation": "0.2% (inactive)"},
      {"compound": "Cc1ccccc1N1CCN(CCc2nnc3n2CCCC3)CC1", "nuclear beta-catenin stimulation": "-0.3% (inactive)"},
      {"compound": "O=C(CCOCCOCCOCCOCCC(=O)Nc1c(I)cc(I)c(C(=O)O)c1I)Nc1c(I)cc(I)c(C(=O)O)c1I", "nuclear beta-catenin stimulation": "-0.1% (inactive)"},
      {"compound": "O=C(CN1CCNCC1)NC1CCCCC1", "nuclear beta-catenin stimulation": "-0.7% (inactive)"},
      {"compound": "CCN1C(=O)c2ccccc2C1Nc1ccc(OCCN2CCCCC2)cc1", "note": "(stereo not drawn)", "nuclear beta-catenin stimulation": "0.7% (inactive)"},
      {"compound": "CCCCCCCCCCC(CO)CCCCCCCC", "note": "(stereo not drawn)", "nuclear beta-catenin stimulation": "-0.6% (inactive)"},
      {"compound": "COc1ccnc2c1CCCCC2S(=O)c1nc2ccccc2[nH]1", "note": "(stereo not drawn)", "nuclear beta-catenin stimulation": "-0.3% (inactive)"},
      {"compound": "COC1=C(OC)C(=O)C(CC=C(C)CCC=C(C)CCC=C(C)CCC=C(C)CCC=C(C)CCC=C(C)CCC=C(C)CCC=C(C)CCC=C(C)CCC=C(C)C)=C(C)C1=O", "nuclear beta-catenin stimulation": "0.8% (inactive)"},
      {"compound": "O=[N+]([O-])c1ccc(Oc2ccc(N=C=S)cc2)cc1", "nuclear beta-catenin stimulation": "36.7% (inactive)"},
      {"compound": "Oc1ccccc1-c1nnco1", "nuclear beta-catenin stimulation": "0.3% (inactive)"},
      {"compound": "CCCCC(C)(O)CC=C[C@H]1[C@H](O)CC(=O)[C@H]1CCCCCCC(=O)OC", "note": "(stereo partly drawn)", "nuclear beta-catenin stimulation": "-0.9% (inactive)"},
      {"compound": "Cc1ccc(/C=N/n2c(-c3ccccc3)csc2=S)cc1", "nuclear beta-catenin stimulation": "1.7% (inactive)"},
      {"compound": "Nc1ccc(C(=O)OCC(O)CO)cc1", "note": "(stereo not drawn)", "nuclear beta-catenin stimulation": "3.1% (inactive)"},
      {"compound": "Cc1cc(N)c2cc(NC(=O)Nc3ccc4nc(C)cc(N)c4c3)ccc2n1", "nuclear beta-catenin stimulation": "2.4% (inactive)"},
      {"compound": "CNC(=O)c1c(I)c(NC(=O)CCCCC(=O)Nc2c(I)c(C(=O)O)c(I)c(C(=O)NC)c2I)c(I)c(C(=O)O)c1I", "nuclear beta-catenin stimulation": "-0.7% (inactive)"},
      {"compound": "CCCCCCCCCCCCCCCCCCO", "nuclear beta-catenin stimulation": "0.4% (inactive)"},
      {"compound": "CC1c2ccccc2CN1NC(=O)c1ccc(Cl)c(S(N)(=O)=O)c1", "note": "(stereo not drawn)", "nuclear beta-catenin stimulation": "1.2% (inactive)"},
      {"compound": "CCN[C@@H]1C[C@H](N)[C@@H](OC2OC(CN)=CCC2N)[C@H](O)[C@H]1O[C@H]1OC[C@](C)(O)[C@H](NC)[C@H]1O", "note": "(stereo partly drawn)", "nuclear beta-catenin stimulation": "1.3% (inactive)"},
      {"compound": "Oc1ccccc1C=NCc1ccccc1", "nuclear beta-catenin stimulation": "-0.8% (inactive)"},
      {"compound": "C=Cc1ccccc1", "nuclear beta-catenin stimulation": "-2.1% (inactive)"},
      {"compound": "O=C(Nc1ccc(Cl)cc1)Nc1ccc(Cl)c(C(F)(F)F)c1", "nuclear beta-catenin stimulation": "25.5% (inactive)"},
      {"compound": "CCOC(=O)c1ccc(O)c(O)c1", "nuclear beta-catenin stimulation": "4.9% (inactive)"},
      {"compound": "C=CCNc1nc(NCC=C)nc(N2CCN(C(c3ccc(F)cc3)c3ccc(F)cc3)CC2)n1", "nuclear beta-catenin stimulation": "0.3% (inactive)"},
      {"compound": "O=S(=O)(O)c1ccc(O)cc1", "nuclear beta-catenin stimulation": "0.1% (inactive)"},
      {"compound": "CCNC(=O)NCCCOc1cccc(CN2CCCCC2)c1", "nuclear beta-catenin stimulation": "-0.4% (inactive)"},
      {"compound": "CC(C)(C)c1ccc2c(S(=O)(=O)O)c(C(C)(C)C)ccc2c1", "nuclear beta-catenin stimulation": "-2.9% (inactive)"},
      {"compound": "NCC(=O)O", "nuclear beta-catenin stimulation": "2.3% (inactive)"},
      {"compound": "CN1N=C(C(N)=O)CCC1=O", "nuclear beta-catenin stimulation": "1.1% (inactive)"},
      {"compound": "Oc1cc(O)cc(O)c1", "nuclear beta-catenin stimulation": "-0.5% (inactive)"},
      {"compound": "CCOC(=O)c1ccc(OCCN2C[C@H](O)[C@@H](O)[C@H](O)[C@H]2CO)cc1", "nuclear beta-catenin stimulation": "1.7% (inactive)"}
    ]},
    {"experiment": "Wnt pathway potentiators raising nuclear beta-catenin – imaging, WNT3A-conditioned medium, mouse C2C12, NPC library, primary screen (AID 1117326); also: reference of the scale not given here", "conditions": "stimulation, at 2 µM, stronger effect = higher value", "units": {"nuclear beta-catenin stimulation": "%"}, "values": [
      {"compound": "Cc1ncc(COP(=O)(O)O)c(C=O)c1O", "nuclear beta-catenin stimulation": -0.2},
      {"compound": "CCCCCOc1ccc(C2SC(=O)NC2=O)cc1OCC", "note": "(stereo not drawn)", "nuclear beta-catenin stimulation": 11.7},
      {"compound": "CC1(C)S[C@@H]2[C@H](NC(=O)Cc3ccccc3)C(=O)N2[C@H]1C(=O)O", "note": "(tested in a mixture with another compound)", "nuclear beta-catenin stimulation": -0.3},
      {"compound": "CC[C@@]1(c2ccccc2)NC(=O)N(C)C1=O", "nuclear beta-catenin stimulation": 0.6},
      {"compound": "CC(=O)CCC(=O)O", "nuclear beta-catenin stimulation": -1.3},
      {"compound": "C=Cc1c(C)c2cc3nc(cc4[nH]c(cc5nc(cc1[nH]2)C(C)=C5CCC(=O)O)c(CCC(=O)OC)c4C)[C@@]1(C)C3=CC=C(C(=O)OC)[C@@H]1C(=O)OC", "nuclear beta-catenin stimulation": 0.4},
      {"compound": "CS(=O)(=O)c1ccc(-c2cn3ccccc3n2)cc1", "nuclear beta-catenin stimulation": -0.4},
      {"compound": "C[C@@H]1C[C@H]2[C@@H]3CCC4=CC(=O)C=C[C@]4(C)[C@@]3(F)[C@@H](O)C[C@]2(C)[C@@]1(O)C(=O)COC(=O)c1ccncc1", "nuclear beta-catenin stimulation": 2.8},
      {"compound": "COc1cc(S(N)(=O)=O)cc(C(=O)O)c1OC", "nuclear beta-catenin stimulation": 3.5},
      {"compound": "C/C=C/C=N/NC(=O)c1ccncc1", "nuclear beta-catenin stimulation": 0.6},
      {"compound": "Cc1ccccc1N1CCN(CCc2nnc3n2CCCC3)CC1", "nuclear beta-catenin stimulation": 0},
      {"compound": "O=C(CCOCCOCCOCCOCCC(=O)Nc1c(I)cc(I)c(C(=O)O)c1I)Nc1c(I)cc(I)c(C(=O)O)c1I", "nuclear beta-catenin stimulation": -1.6},
      {"compound": "O=C(CN1CCNCC1)NC1CCCCC1", "nuclear beta-catenin stimulation": 0.3},
      {"compound": "CCN1C(=O)c2ccccc2C1Nc1ccc(OCCN2CCCCC2)cc1", "note": "(stereo not drawn)", "nuclear beta-catenin stimulation": 0.3},
      {"compound": "CCCCCCCCCCC(CO)CCCCCCCC", "note": "(stereo not drawn)", "nuclear beta-catenin stimulation": -0.4},
      {"compound": "COc1ccnc2c1CCCCC2S(=O)c1nc2ccccc2[nH]1", "note": "(stereo not drawn)", "nuclear beta-catenin stimulation": 3},
      {"compound": "COC1=C(OC)C(=O)C(CC=C(C)CCC=C(C)CCC=C(C)CCC=C(C)CCC=C(C)CCC=C(C)CCC=C(C)CCC=C(C)CCC=C(C)CCC=C(C)C)=C(C)C1=O", "nuclear beta-catenin stimulation": 1.2},
      {"compound": "O=[N+]([O-])c1ccc(Oc2ccc(N=C=S)cc2)cc1", "nuclear beta-catenin stimulation": 1.6},
      {"compound": "Oc1ccccc1-c1nnco1", "nuclear beta-catenin stimulation": -0.2},
      {"compound": "CCCCC(C)(O)CC=C[C@H]1[C@H](O)CC(=O)[C@H]1CCCCCCC(=O)OC", "note": "(stereo partly drawn)", "nuclear beta-catenin stimulation": 2.4},
      {"compound": "Cc1ccc(/C=N/n2c(-c3ccccc3)csc2=S)cc1", "nuclear beta-catenin stimulation": -0.8},
      {"compound": "Nc1ccc(C(=O)OCC(O)CO)cc1", "note": "(stereo not drawn)", "nuclear beta-catenin stimulation": 3.7},
      {"compound": "Cc1cc(N)c2cc(NC(=O)Nc3ccc4nc(C)cc(N)c4c3)ccc2n1", "nuclear beta-catenin stimulation": -2.2},
      {"compound": "CNC(=O)c1c(I)c(NC(=O)CCCCC(=O)Nc2c(I)c(C(=O)O)c(I)c(C(=O)NC)c2I)c(I)c(C(=O)O)c1I", "nuclear beta-catenin stimulation": 2.2},
      {"compound": "CCCCCCCCCCCCCCCCCCO", "nuclear beta-catenin stimulation": -0.4},
      {"compound": "CC1c2ccccc2CN1NC(=O)c1ccc(Cl)c(S(N)(=O)=O)c1", "note": "(stereo not drawn)", "nuclear beta-catenin stimulation": 4.6},
      {"compound": "CCN[C@@H]1C[C@H](N)[C@@H](OC2OC(CN)=CCC2N)[C@H](O)[C@H]1O[C@H]1OC[C@](C)(O)[C@H](NC)[C@H]1O", "note": "(stereo partly drawn)", "nuclear beta-catenin stimulation": 0},
      {"compound": "Oc1ccccc1C=NCc1ccccc1", "nuclear beta-catenin stimulation": -0.6},
      {"compound": "C=Cc1ccccc1", "nuclear beta-catenin stimulation": -0.8},
      {"compound": "O=C(Nc1ccc(Cl)cc1)Nc1ccc(Cl)c(C(F)(F)F)c1", "nuclear beta-catenin stimulation": -0.2},
      {"compound": "CCOC(=O)c1ccc(O)c(O)c1", "nuclear beta-catenin stimulation": 3.4},
      {"compound": "C=CCNc1nc(NCC=C)nc(N2CCN(C(c3ccc(F)cc3)c3ccc(F)cc3)CC2)n1", "nuclear beta-catenin stimulation": -1},
      {"compound": "O=S(=O)(O)c1ccc(O)cc1", "nuclear beta-catenin stimulation": 2},
      {"compound": "CCNC(=O)NCCCOc1cccc(CN2CCCCC2)c1", "nuclear beta-catenin stimulation": -1.5},
      {"compound": "CC(C)(C)c1ccc2c(S(=O)(=O)O)c(C(C)(C)C)ccc2c1", "nuclear beta-catenin stimulation": -1.4},
      {"compound": "NCC(=O)O", "nuclear beta-catenin stimulation": 4},
      {"compound": "CN1N=C(C(N)=O)CCC1=O", "nuclear beta-catenin stimulation": 1.9},
      {"compound": "Oc1cc(O)cc(O)c1", "nuclear beta-catenin stimulation": 2.8},
      {"compound": "CCOC(=O)c1ccc(OCCN2C[C@H](O)[C@@H](O)[C@H](O)[C@H]2CO)cc1", "nuclear beta-catenin stimulation": 0.9}
    ]}
  ]
}
